Measured values from PubChem BioAssay (NCI).
Values joined by “and” are separate entries in the source; they are usually repeats but may differ in a detail not shown here. Equal values may be shown once. Compounds without any hit were thinned out: in the full panel of roughly 79,000, 15% have a hit. No stated cut-off is given here; in the data, active means growth inhibition above about 70%; inactive means the rest.

Assays:
[1] = NCI Yeast Anticancer Drug Screen. Data for the rad50 strain (AID 155);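 further: 0% = growth of vehicle-only cultures of the same strain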; conditions: S. cerevisiae rad50 strain growth inhibition; at 50.0 µM; hits give high values
Method in brief: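 Growth of the mutant yeast was measured after compound exposure and referenced to vehicle-treated cultures.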

[2] = NCI Yeast Anticancer Drug Screen. Data for the mec2-1 strain (AID 157); conditions: S. cerevisiae mec2-1 strain, at 50.0 µM, hits give high values
Method in brief: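 Cells of the genetically defined mec2-1 yeast strain are incubated with test compound. Inhibition of growth is calculated against vehicle-treated controls.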

[3] = NCI Yeast Anticancer Drug Screen. Data for the sgs1 mgt1 strain (AID 161);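 further: 0% = growth of cultures given vehicle only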; conditions: S. cerevisiae sgs1 mgt1 strain, at 50.0 µM, hits give high values
Method in brief: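 Mutant yeast exposed to compound; growth scored against vehicle-only wells.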

[4] = NCI Yeast Anticancer Drug Screen. Data for the cln2 rad14 strain (AID 165);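 further: 0% = growth equal to vehicle treated cultures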; conditions: S. cerevisiae cln2 rad14 strain, at 50.0 µM, hits give high values
Method in brief: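 The screen exposed genetically defined yeast (cln2 rad14) to test compounds and scored growth inhibition relative to vehicle-treated controls.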

[5] = NCI Yeast Anticancer Drug Screen. Data for the bub3 strain (AID 167); conditions: S. cerevisiae bub3 mutant strain, at 50.0 µM, hits give high values
Method in brief: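 Whole-cell yeast assay. The mutant strain was incubated with compounds, and growth inhibition was determined by comparison with vehicle-treated cells.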

[6] = NCI Yeast Anticancer Drug Screen. Data for the mlh1 rad18 strain (AID 175); conditions: S. cerevisiae mlh1 rad18 strain growth inhibition; at 50.0 µM; hits give high values
Method in brief: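 Compound-treated yeast growth, normalised to vehicle controls. Strain bears defined DNA repair mutations.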

Measured: growth inhibition

CC(C)(O)C(I)C[n+]1ccccc1 (stereo unspecified)
inactive: [1] 38.5% and -7.55% | [2] 41.6% and -2.95% | [3] 50.5% and -28.9% | [4] 4.9% and -6.9% | [5] 39.9% and 0.85% | [6] 46.9% and -7.3%

NC1CCC(N)CC1 (stereo unspecified)
inactive: [1] 7.75% and 9.05% | [2] 10% and -5.85% | [3] 0.2% and 0.75% | [4] -11.8% and -16.1% | [5] 8.65% and 10.4% | [6] -6.35% and 1.4%

COc1ccc2c(=O)c(C)c(-c3ccccc3)oc2c1CN(C)C
inactive: [1] 5.85% and -33.4% | [2] -40.1% and -38.5% | [3] 10.3% and -26.6% | [4] 9.8% and -0.05% | [5] -22.6% and -24.3% | [6] 2% and -28.3%

Nc1nc(N)c(Br)c(=O)[nH]1
inactive: [1] -11.3% and 9% | [2] -36.4% and -24.6% | [3] -11.3% and -38.1% | [4] 12.2% and -83.6% | [5] -10.9% and -13.3% | [6] -6.75% and -21.4%

Nc1ncnc2c1nc(N1CCCCC1)n2C1OC(CO)C(O)C1O (stereo unspecified)
inactive: [1] 27.9% and -5.55% | [2] 12.2% and -0.15% | [3] 9.9% | [4] -38% and -43.2% | [5] 3.5% and -5.1% | [6] 2.6% and -7.85%

Cc1cc(=O)cc(C)o1
inactive: [1] -11.2% and 18.4% | [2] -12.8% and 5.6% | [3] -10.2% and -20.6% | [4] -2.45% and -47.6% | [5] 2.35% and -5.85% | [6] -8.55% and 0.05%

CCOC(=O)C(=O)Cc1cnc2ccccc2n1
inactive: [1] 1.95% and 3.05% | [2] 7.55% and -4.8% | [3] -18.8% and -8.3% | [4] 3.6% and 10.7% | [5] -1.2% and 7.2% | [6] 16.2% and -5.05%

c1ccc([P+](Cc2ccccc2C[P+](c2ccccc2)(c2ccccc2)c2ccccc2)(c2ccccc2)c2ccccc2)cc1
inactive: [1] -15% and 20.1% | [2] -20.9% and 6.8% | [3] -5.3% and 7.25% | [4] -8.25% and 14.8% | [5] 1.6% and 7.8% | [6] -50% and 12.3%

CC(=O)OCC(OC(C)=O)C(OC(C)=O)C(OC(C)=O)C(COC(=O)c1ccccc1)OC(=O)c1ccccc1 (stereo unspecified)
inactive: [1] 4.35% and 18.9% | [2] -3.75% and 5.75% | [3] -10.6% and -4.1% | [4] -21.1% and 3.7% | [5] 4.35% and -0.35% | [6] 2.15% and 10.3%

Cc1nc2ccc(Br)cc2c(=O)n1-c1ccc(NC2OC(CO)C(O)C(O)C2O)cc1 (stereo unspecified)
inactive: [1] 49.9% and -0.75% | [2] 36.6% and -23.4% | [3] -33.1% and 0.7% | [4] -3.65% and -35.2% | [5] -49.1% and -7.65% | [6] -60.5% and -10.8%

O=C(O)C1CCCCC1
inactive: [1] -5.9% and -10.2% | [2] -22.6% and -8.45% | [3] -13.7% and 22.7% | [4] 5.95% and -13.2% | [5] 2.15% and 2.55% | [6] 8.3% and 17.1%

CC(=O)OC1COC(N2CCc3ccccc32)C(OC(C)=O)C1OC(C)=O (stereo unspecified)
inactive: [1] -16.2% and -19% | [2] -2.95% and -28% | [3] -33% and -34.4% | [4] -6.75% and -2.5% | [5] -27.7% and -17.9% | [6] -25.2% and -33.2%

CC(C)CC(NC(=O)COc1ccc(Cl)cc1Cl)C(=O)O (stereo unspecified)
inactive: [1] -16.8% and -4.25% | [2] -3.15% and -14.4% | [3] 7.55% and -4.15% | [4] -50.5% and -21.7% | [5] 4.5% and 13.7% | [6] -3.8% and -11.1%

CC(C)CC(CC(C)C)=NNc1ccc([N+](=O)[O-])cc1[N+](=O)[O-]
inactive: [1] -12.9% and -0.9% | [2] 6.5% and -18.6% | [3] -10% and -6.9% | [4] -33.3% and 19.9% | [5] 12.3% and -10.9% | [6] -13.9% and 19.4%

Nc1cc(=O)[nH][nH]1
inactive: [1] -11.7% and -11.5% | [2] -9.65% and -5.8% | [3] -2.15% and -22.4% | [4] -5.9% and -7.35% | [5] -17.8% and -0.2% | [6] -15.8% and -9.2%

O=C1NC(CCCl)C(=O)NC1CCCl (stereo unspecified)
inactive: [1] 1.6% and -0.7% | [2] -2.05% and 4.55% | [3] -16.1% and -3.55% | [4] -10.2% and -7.55% | [5] -1.45% and 2.4% | [6] 1.6% and -1.35%

CC(=O)C(C)(CCC#N)CCC#N
inactive: [1] -7.25% and 12.7% | [2] 12.1% and -9.2% | [3] -1.4% and -1% | [4] -3.95% and -36.5% | [5] 9.35% and -5.15% | [6] -12.1% and 27%

CC1CCC2(OC1)OC1CC3C4CCC5CC(O)CCC5(C)C4CCC3(C)C1C2C (stereo unspecified)
inactive: [1] 22.4% and -15.3% | [2] -29.8% and -19.3% | [3] 2.45% and -24.1% | [4] 7.15% and 0.8% | [5] 9.4% and -9.1% | [6] 26.8% and -12.7%

CCC(N)C(=O)O (stereo unspecified)
inactive: [1] -0.4% and 5.25% | [2] -31.6% and 6.85% | [3] 1.75% and -11.3% | [4] 8.55% and 9.4% | [5] -9.75% and -14.9% | [6] -10.8% and -0.8%

COc1cc2c(c(OC)c1OC)-c1ccc(OC)c(=O)cc1C([N+](C)(C)C)CC2 (stereo unspecified)
inactive: [1] 21.2% and -13.3% | [2] 12.3% and 7.7% | [3] 16.9% and -18.1% | [4] -0.65% and -11.1% | [5] -3% and -0.4% | [6] 25.5% and 7.4%

COC1OC(CO)C(O)C(O)C1N1C(=O)c2ccccc2C1=O (stereo unspecified)
inactive: [1] 9.35% and -4.5% | [2] -4.15% and 8.4% | [3] 22.6% and -3.85% | [4] 7.95% and -15.8% | [5] 12.2% and 4.45% | [6] 19% and -3.45%
